Reference: PubChem BioAssay (NCI)
The panel holds about 83,000 compounds, 20% with a hit somewhere; the sample as a whole holds those more often.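 Cell lines were cultured in 96-well plates, exposed to a single compound concentration, and assessed for percent growth 48 hours later.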 A number with no mark means an inactive call. Activity calls are given as the source filed them. Rule for the calls: active = growth percent below 10; inactive = the rest.

Legend:
Test in all cases: NCI-60 one-dose screen, 48 h (100 = growth as untreated, 0 = no growth, -100 = all killed)
Conditions in all cases: 10 µM unless noted
SK-MEL-2 melanoma = test system: SK-MEL-2 melanoma
EKVX NSCLC = test system: EKVX NSCLC
SN12C renal = test system: SN12C renal
UO-31 renal = test system: UO-31 renal
TK-10 renal = test system: TK-10 renal
CAKI-1 renal = test system: CAKI-1 renal
A498 renal = test system: A498 renal
MOLT-4 leukemia = test system: MOLT-4 leukemia
SR leukemia = test system: SR leukemia
RPMI-8226 leukemia = test system: RPMI-8226 leukemia
OVCAR-8 ovarian = test system: OVCAR-8 ovarian
OVCAR-5 ovarian = test system: OVCAR-5 ovarian
OVCAR-4 ovarian = test system: OVCAR-4 ovarian
SK-OV-3 ovarian = test system: SK-OV-3 ovarian
IGROV1 ovarian = test system: IGROV1 ovarian
OVCAR-3 ovarian = test system: OVCAR-3 ovarian
HS 578T breast = test system: HS 578T breast
NCI/ADR-RES ovarian = test system: NCI/ADR-RES ovarian
CCRF-CEM leukemia = test system: CCRF-CEM leukemia
ACHN renal = test system: ACHN renal

| SMILES | growth (SK-MEL-2 melanoma) [%] | growth (EKVX NSCLC) [%] | growth (SN12C renal) | growth (UO-31 renal) | growth (TK-10 renal) [%] | growth (CAKI-1 renal) | growth (A498 renal) | growth (MOLT-4 leukemia) | growth (SR leukemia) | growth (RPMI-8226 leukemia) | growth (OVCAR-8 ovarian) | growth (OVCAR-5 ovarian) [%] | growth (OVCAR-4 ovarian) [%] | growth (SK-OV-3 ovarian) | growth (IGROV1 ovarian) | growth (OVCAR-3 ovarian) | growth (HS 578T breast) | growth (NCI/ADR-RES ovarian) | growth (CCRF-CEM leukemia) | growth (ACHN renal) [%] |
| --- | --- | --- | --- | --- | --- | --- | --- | --- | --- | --- | --- | --- | --- | --- | --- | --- | --- | --- | --- | --- |
| O=C(c1ccc(Cl)cc1)C1[C@H](c2ccc(Cl)cc2)[C@@H](c2ccccc2)NC12C(=O)Nc1ccccc12 (some centres undefined) | 72.5 | 58.6 | 16.6% | 43.8% | 78.8 | 37% | 74.3% | 21.1% | 3.54% (active) | 40.1% | 64% | 71 | 59.7 | 102% | 44.9% | 47.7% | 67.1% | 52.2% | – | – |
| COc1cc(OC)c(/C=C/S(=O)(=O)Cc2ccc(OC)c(NCC(=O)NO)c2)c(OC)c1 | 51.1 | 34.4 | 19.2% | 35.4% | 65 | 25.7% | -11.7% (active) | 16.5% | 12.2% | 20.2% | 8.29% (active) | 33.6 | 45.3 | 37.3% | – | 2.98% (active) | 17% | 7.63% (active) | 14.8% | – |
| Cn1ccnc1C(=O)/C=C/C=C/c1ccc(C(=O)Nc2ccc(F)cc2)cc1 | 90.8 | 33.4 | 1.94% (active) | 44.3% | 61.2 | 37.2% | 62% | 12.3% | 10.8% | -5.49% (active) | 13.6% | 33.7 | 45.7 | 67.1% | 10.5% | 5.1% (active) | 39.1% | 26.7% | – | – |
| O=C1CCCC2=C1C(c1c[nH]c3ccc(Br)cc13)Cc1cc(Br)ccc1N2 (centres undefined) | 25.3 | 41.9 | 34.5% | 36.3% | 94.8 | 24.7% | 13.5% | 21.5% | 33.3% | 25.1% | 55.3% | 66.2 | 101 | 44.7% | 24.1% | 27.2% | – | 21.4% | 6.67% (active) | – |
| O=C1C(c2ccccc2)=C(N2CCc3ccccc32)OC1(Cl)Cl | 92.2 | 76.3 | 77.5% | -23.6% (active) | 27.6 | 4.78% (active) | 69.2% | 0.0776% (active) | 17.5% | 8.06% (active) | 74.3% | 82 | 59.9 | 112% | 43.5% | – | 66.3% | 86.7% | -17.8% (active) | – |
| CCOC(=O)c1c(Nc2ccccc2)nn2c(-c3ccc(Cl)cc3)ccnc12 | – | 88.9 | 83.9% | 64.8% | 98.1 | 56.1% | – | 86% | 72.7% | 91.7% | 80.6% | 87.2 | 66.5 | 75.4% | 80.5% | – | 72.6% | 63.6% | 16.2% | 47.2 |
| CCOC(=O)c1c(Nc2ccccc2)nn2c(-c3ccccc3)ccnc12 | – | 95.4 | 90.5% | 85.5% | 111 | 88.7% | – | 87.1% | 74.4% | 30.7% | 96.1% | 93.4 | 95.9 | 102% | 110% | – | 91.9% | 87.6% | 9.59% (active) | 90.7 |
| C/C(=N\O)[C@H]1C[C@]23CC[C@]4(C)[C@H](CC[C@@H]5[C@@]6(C)CC/C(=N/O)C(C)(C)[C@@H]6CC[C@]54C)[C@H]2[C@H](C)C1(C)OC3 | 110 | – | 91.5% | 67% | 73.7 | 65.2% | 72% | 98.7% | 98.7% | 124% | 106% | 105 | 82.8 | 122% | 86.2% | 113% | – | 113% | 101% | 104 |
| Cc1ccc(CSc2nc(-c3ccc(Cl)cc3)c(C#N)c(N3CCOCC3)n2)cc1 | – | 95.1 | 98.1% | 86.1% | 105 | 76.4% | – | 85% | 85.6% | 82.2% | 97.2% | 100 | 89.8 | 98.2% | 106% | – | 107% | 94.8% | 1.17% (active) | 98.9 |
| CCO/C=N/C1=C(C#N)C(c2ccc(F)cc2)c2sc3c(C)cccc3c2O1 (centres undefined) | 42.7 | – | 17.3% | 27.9% | 66.4 | 28.4% | -0.888% (active) | 23.1% | 17.3% | 12.8% | 23.9% | 25.6 | 51 | 66.6% | 18.7% | – | 24.6% | 12.1% | 21.1% | 23.1 |
| COc1ccc(-n2c(SCc3nnc(NC(=O)c4ccc(Br)cc4)s3)nc3cc(OC)c(OC)cc3c2=O)cc1 | – | 91.1 | 91% | 84.2% | 118 | 83.8% | – | 105% | 101% | 104% | 94.9% | 95.5 | 93.8 | 108% | 102% | – | 99% | 78.8% | 90.9% | 97.5 |
| Brc1ccccc1/C=N/Nc1nc(N/N=C/c2ccccc2Br)nc(N2CCOCC2)n1 | 96.3 | – | 98.8% | 78.6% | 99.4 | 109% | 50.2% | 72.6% | 63.9% | 65% | 96.6% | 111 | 96.2 | 114% | 89.7% | – | – | 91.5% | 80.1% | 93.6 |
| O=C1/C(=C/C=C/c2ccco2)SC(=S)N1C1CCCCC1 | – | 93 | 83.4% | 85.6% | 106 | 93.1% | – | 90.5% | 82.2% | 100% | 97.4% | 94 | 95.3 | 104% | 101% | – | 101% | 99% | 91.2% | 96 |
| O=C(NNc1nc2cc(F)ccc2n2c(CO)ccc12)c1cnccn1 | 21.7 | – | 21.5% | 8.71% (active) | 21 | – | 8.46% (active) | 2.51% (active) | 5.16% (active) | 21% | 10.9% | 36.4 | 20.5 | 9.3% (active) | 14.9% | 33.4% | 68.3% | 3.02% (active) | 7.36% (active) | 10.2 |
| CCCCCc1ccc(S(=O)(=O)Nc2cccc(-c3csc(NC(=O)CNCCN(C)C)n3)c2)cc1 | 108 | – | 91.2% | 74.8% | 112 | 86.8% | 76.9% | 61.8% | 22.2% | 30.3% | 95.7% | 110 | 70 | 109% | 87.9% | 87.7% | 90.9% | – | – | – |
| CC(C)c1ccc(NCc2cn(-c3ccc(C(=O)O)cc3)nc2-c2cc(C(F)(F)F)cc(C(F)(F)F)c2)cc1 | 91.8 | – | 85.9% | 78.6% | 118 | 63.7% | 90% | 71.6% | 101% | 65.7% | 85% | 103 | 96.2 | 90.5% | 92.7% | 80.9% | – | 82.8% | 74.8% | – |
| CC1=NC2=NC(=O)/C(=C3/N=C(C)C=C(c4ccccc4)N3N)NN2C(c2ccccc2)=C1 | 108 | – | 100% | 78.6% | 168 | 83.2% | 127% | 104% | 116% | 111% | – | 101 | 96.7 | 98.8% | 70.1% | 108% | 116% | 108% | 109% | – |
| O=S(=O)(Oc1ccc(-c2nnc(Nc3ccccc3)s2)cc1)C(F)(F)C(F)(F)C(F)(F)C(F)(F)C(F)(F)C(F)(F)F | 106 | – | 98.7% | 98.2% | 109 | 92.7% | 99.5% | -29.1% (active) | 19.5% | 105% | 107% | 93.3 | 107 | 108% | 107% | – | 98.4% | 103% | 102% | 103 |
| CCO/C=N/C1=C(C#N)C(c2ccc(F)cc2)c2sc3c(CC)cccc3c2O1 (centres undefined) | 42.7 | – | 22.9% | 32.2% | 63.9 | 36.4% | -3.45% (active) | 19.8% | 6.82% (active) | 4.25% (active) | 27.2% | 29.2 | 60.4 | 64.4% | 23.5% | -17.4% (active) | 32.5% | 9.33% (active) | 13.1% | – |
| C=CCn1c(SCC(=O)Nc2ccc(C(=O)/C=C/c3cc(OC)c(OC)c(OC)c3)cc2)nnc1-c1c[nH]c2ccccc12 | 101 | – | 34.1% | 43.5% | 144 | – | 44% | 2.78% (active) | 1.35% (active) | -35.2% (active) | 37.8% | 32.1 | 59.4 | 75.3% | -26% (active) | 6.15% (active) | 38.8% | 88.9% | 5.4% (active) | 52.2 |
| CNC(=O)c1cc(Oc2ccc3nc(NC(=O)c4ccc(N5CCOCC5)c(C(F)(F)F)c4)sc3c2)ccn1 | – | 78.7 | 90.4% | 54.7% | 127 | 87.2% | – | 75.8% | 53.2% | 47.5% | 56.2% | 99 | 61.5 | 102% | 88.7% | – | 69.6% | – | 75.6% | 91.5 |
| CCCCCCCn1cc2c(NCCc3ccccc3)ncnc2n1 | 127 | – | 93.4% | 71.2% | 119 | 78.7% | 95.3% | 95.4% | 85.4% | 92.4% | 99.9% | 108 | 101 | 113% | – | 121% | 88.5% | 98.7% | 96.2% | 95.1 |
| CCNC(=O)N1CCc2cc(OC)c(OCCc3ccc(OC)cc3)cc2C1c1ccc([N+](=O)[O-])cc1C (centres undefined) | 22.3 | – | 44% | 29.3% | 54.8 | 27.2% | -16.8% (active) | 26.1% | 8.11% (active) | 20.7% | 29.1% | 40.4 | 54 | 51.4% | – | – | 0.838% (active) | 12.2% | 33.4% | 30.4 |
| O=C(CSc1nc2ccccc2c(=O)n1-c1ccccc1)Nc1cccc(C(=O)/C=C/c2ccccc2)c1 | 100 | – | 98.4% | 76% | 107 | 86% | 98% | 88.6% | 77.5% | 6.02% (active) | 84% | 96.6 | 94 | 103% | 95.4% | – | 92.5% | 96.8% | 90.3% | 102 |
